Measurements from patent publication US20210230599, “STEM-LOOP COMPOSITIONS AND METHODS FOR INHIBITING INTERLEUKIN-8” (VITRISA THERAPEUTICS, INC., published 2021).

Molecular target: Interleukin-8 (IL8, CXCL8), C-terminal His-tagged (Homo sapiens, UniProt P10145 SEQ:1-72)
Assay: competition; competition TR-FRET; G18U
Details: tags: C-terminal 6xHis (Sino Biological); ssRNA; 2'-F G, 2'-OMe A/C/U, 5' C6NH2, 3' idT
Method: To better understand the sequence requirements and to confirm the stem structures of members of the Aptamer 3 family as determined from sequence covariation analysis from both the primary and secondary (degenerate) selections, a series of variants which included mutations and deletions to the predicted stems were synthesized and screened (Table 24). Activity of each of these variants were tested using a time resolved competition TR-FRET assay in which the labeled parent Aptamer 3 was competed with increasing concentrations of unlabeled variants for binding to IL8 (FIG. 14). Briefly, 2-fold dilutions of thermally equilibrated aptamers were made in TR-FRET Buffer (50 mM MOPS, pH 7.4, 125 mM NaCl, 5 mM KCl, 50 μM CHAPS, 0.1 mg/mL BSA, 1 mM CaCl₂, and 1 mM MgCl₂). 5 μL of aptamer or control solution was added to 5 μl mix of 10 nM C-terminal His-tagged-IL8, 60 nM ALEXA FLUOR® 647-labeled Aptamer, and 5 nM anti-His-Eu (Perkin Elmer) in a black wall low volume 384 well plate (Greiner). For control, 5 μl of 1000-fold excess of unlabeled parent aptamer or 5 μl TR-FRET buffer alone was added to the mix of ALEXA FLUOR® 647-labeled aptamer, His-IL8, and anti-His-Eu. The plate was covered with a plate seal and subsequently incubated in the dark for 1 hour at room temperature. The plate was read on a Biotek CYTATION™ 5 plate reader. […]

Sequence | binding signal [fold worse than Aptamer 3]
UGAUGACGGUAGAUUACUGGUAGAGUGACCGCAUCU | > 10
